Screening data: PubChem BioAssay, National Center for Advancing Translational Sciences (NCATS)
LASV entry inh = blocks Lassa virus binding to or entry into cells | Lassa virus pseudotype entry inhibition, cell reporter | hit rate 1.2% among 300,000 | Potency, µM (doses to about 37.9 µM), for the others: at the top dose activity change, negative = inhibition, most hits filed as inhibitors; calls by dose curve; tested in HEK293 cells; note: potency is the fitted concentration of half-maximal effect; % is set by controls: 0 for no effect and ±100 for the full control effect; nearly all actives have a fitted effect of over 50% in size
CHX counter = counter-screen hit for Shiga toxin inhibitors, cycloheximide | AID 2314 | hit rate 12% among 300,000 | max response, % | cell reporter, cycloheximide protein synthesis inhibition counterscreen; in the data active = max response mostly above about 13%, no sharp cut-off; inactive = mostly below about 14%; note: read at 38.3 µM for the half of the compounds with a filed dose; 0% is about no effect
Marburg entry inh = Marburg virus entry inhibition | Marburg virus pseudotyped entry inhibition, cell reporter | Potency, µM (titrated, usually from 37.8 µM), for inactives: at the highest dose activity change, negative = inhibition, hits mostly inhibitors | hit rate 1.8% among 300,000; calls by dose curve; tested in HEK293 cells; note: potency is the fitted concentration of half-maximal effect; % is set by controls: 0 for no effect and ±100 for the full control effect
Shiga inhibitor = inhibitors of Shiga toxin in Vero cells. Vero cells, Shiga toxin protein synthesis inhibition reporter. inhibition, % at 38.7 µM. hit rate 9.2% among 290,000; in the data active = inhibition mostly above about 28%, no sharp cut-off; inactive = mostly below about 43%; note: 0% is about no effect
Pf growth 96h = P. falciparum growth inhibition at 96 hours | P. falciparum luciferase reporter growth, 96 h | hit rate 6.9% among 320,000 | Potency, µM (doses to about 28.7 µM), for the others: at the highest dose activity change, negative = inhibition, hits mostly inhibitors; note: potency is the fitted concentration of half-maximal effect; % is set by controls: 0 for no effect and ±100 for the full control effect
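P. falciparum expressing integrated firefly luciferase, in erythrocytes at 2% hematocrit, 0.05% parasitemia, incubated with compounds 96 h at 37 C, 5% CO2. Growth inhibition read as loss of luminescence; two-generation exposure targets delayed-death apicoplast inhibitors.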
Pf growth 48h = P. falciparum growth inhibition at 48 hours (one generation); hit rate 5.9% among 310,000; Potency, µM (doses to about 28.7 µM), for inactives: top-dose activity change, negative = inhibition, actives largely listed as inhibitors; P. falciparum luciferase growth in erythrocytes, 48 h; AID 504832; note: potency is the fitted concentration of half-maximal effect; % is set by controls: 0 for no effect and ±100 for the full control effect
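Read-out is firefly luciferase luminescence from an integrated reporter in P. falciparum, so falling signal marks reduced parasite growth. Infected erythrocytes were at 2% hematocrit and 0.1% parasitemia (final) in Albumax-supplemented RPMI 1640.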
Starred values were filed as active, the others as inactive; i = inactive; u = inconclusive; x = no result shown; + = active, no number; [ ] = dose if it differs, or a comment. A selection: hits, their analogues and other compounds. The true share with any hit is near 19%. Unless noted, calls come from the whole dose curve; as a rule, active = well fitted inhibition curve with a large enough effect; inconclusive = small, poorly fitted or top-dose-only effect, or another doubt; inactive = no such curve, though single readings can be large or run the other way.

SMILES | LASV entry inh | CHX counter | Marburg entry inh | Shiga inhibitor | Pf growth 96h | Pf growth 48h
O=C(Nc1ccc(S(=O)(=O)N2CCCC2)cc1)c1ccc(Br)o1 | u | -3.0 | -2.2%[46.1 µM] | 28.7 | 25.1% | u
CN(Cc1nccs1)C(=O)C1CCC(=O)N(CCc2cccc(F)c2)C1 (configuration not stated) | 5.3% | 2.5 | 22.6% | 31.1 | 7.4% | 8.6%
CCN(CC)S(=O)(=O)c1cccc(N2CC(O)=C(c3ccccc3)C2=N)c1 | 16.2% | 0.4 | -3.1%[46.1 µM] | 16.8 | 2.62µM* | 2.62µM*
Cc1ccc(NC(=O)COC(=O)c2ccccc2F)cc1S(=O)(=O)N1CCCCC1 | 24.8% | x | u | x | 71.0% | -0.7%
CCn1nc(C)c(/C=N/NC(=O)Cn2nccc2C)c1C | u | 37.4* | 15.0% | 71.7* | 100.1% | 108.0%
Cc1ccsc1C(=O)Nc1nccs1 | u | 16.3* | 13.1%[46.1 µM] | 60.3* | 35.1% | 58.1%
CC(C)c1ccc(NC(=O)Cc2cn(C)c3ccccc23)cc1 | u | 13.8* | 14.6%[46.1 µM] | 21.1 | u | 4.3%
O=C(CC1SC(=O)N(c2ccccc2)C1=O)Nc1ccc(Cl)cc1 (configuration not stated) | 5.8% | 14.2* | 24.2% | 45.7 | 36.9% | 19.7%
O=C(O)c1ccccc1OC(C(=O)Nc1cc(Cl)cc(Cl)c1)c1ccccc1 (configuration not stated) | -17.1% | 1.3 | u | 18.7 | u | 11.7µM*
Cc1cccnc1N(C(=O)Nc1cccc(Cl)c1)C1=NCC(C)(C)S1 | 2.8% | -1.0 | -7.9% | 12.3 | u | u
CCC(C)NC(=O)CS(=O)Cc1nc(-c2cccc(C)c2)oc1C (configuration not stated) | x | 4.1 | x | 14.7 | 33.0% | x
CCn1cc(/C=N/NC(=O)c2ccc3c(c2)OCO3)cn1 | 11.1% | 35.2* | u | 23.8 | 56.6% | -32.4%
OCC1(Cc2ccc(Cl)cc2)CCN(CC2CC=CCC2)CC1 (configuration not stated) | -12.6%[46.1 µM] | -2.2 | u | -21.2 | 49.1% | 6.57µM*
COc1ccc(N/C=C2\CCc3ccccc3C2=O)cc1 | x | 3.3 | x | -3.7 | 13.7% | 34.7%
Cc1ccc(-c2nnn(CC(=O)N(CC3CCCO3)C(C(=O)NC(C)(C)C)c3ccc(F)cc3)n2)o1 (configuration not stated) | -0.1% | -2.0 | u | -1.8 | 11.7µM* | 10.4µM*
CC(C)CNc1oc(-c2ccc(F)cc2)nc1C#N | x | 16.3* | x | 39.7* | 4.9% | -11.0%
CCn1c(-c2ccccc2SC)n[nH]c1=S | -8.6% | -1.0 | 6.6%[46.1 µM] | -3.9 | u | i
COC(=O)c1cc(NC(=O)c2cc(C(C)(C)C)nn2Cc2ccc(F)cc2)ccc1N1CCOCC1 | x | 8.3 | x | 14.4 | -11.0% | 6.57µM*
Cc1cc(C(=O)CSc2nc(N)cc(=O)[nH]2)c(C)n1CCc1ccc(F)cc1 | -21.8% | -1.0 | u | -8.1 | 3.1% | 1.6%
COC(=O)c1[nH]c2cc(C)ccc2c1NC(=O)CN1CCN(c2ccccc2OC)CC1 | u | -2.8 | u | -11.5 | u | u
O=c1cc2c(=O)oc3cc(O)c(O)oc3c2c(O)c1O | u | -2.6 | u | -6.3 | 8.28µM* | 5.22µM*
Brc1ccc2nc3c(n2c1)CCCC3 | 5.5% | 13.5 | 6.5% | 8.9 | 19.0% | -4.8%
CC1CC(C)CN(C(=O)c2ccc3ncsc3c2)C1 (configuration not stated) | u | x | -4.2% | x | -5.8% | -6.1%
CCc1ccc(C(C)NC(=O)C2CCCC2)cc1 (configuration not stated) | -6.1%[46.1 µM] | -0.8 | 6.3%[46.1 µM] | -5.7 | 0.1% | 5.2%
Cc1noc(C)c1COc1ccccc1C(=O)Nc1ccc(C(N)=O)cc1 | x | x | x | x | u | -15.9%
SMILES | LASV entry inh | CHX counter | Marburg entry inh | Shiga inhibitor | Pf growth 96h | Pf growth 48h
Cc1ccc(CSc2ncnc3c2cnn3-c2ccccc2)cc1 | -5.2% | 0.7 | -5.6% | -12.4 | 23.1% | 54.0%
O=C(/C=N/O)Nc1ccc2sc3ccccc3c2c1 | 8.6% | 53.8* | 10.3%[46.1 µM] | 70.7* | 2.6% | 36.5%
COc1cccc(C(C)=C2SC(=S)NC2=O)c1 | 8.0% | x | 21.5% | x | x | x
CN(C)c1ccc(NC(=O)c2ccc(COc3cccc(Cl)c3)o2)cc1 | -2.0% | 54.9* | -16.4% | 77.2* | x | x
Cc1ccc(C(=O)OCn2ncc(Cl)c(Cl)c2=O)cc1 | 23.1µM* | -11.0 | 14.6µM* | -29.8 | u | u
O=S(=O)(c1ccc(Cl)cc1)N1CCN(C(=S)NCC2CCCO2)CC1 (configuration not stated) | 11.1% | 0.3 | -14.4% | -4.7 | -10.2% | 0.928µM*
CCn1c(CNC(=O)C2CCCCC2)cc2ccccc21 | -18.7%[46.1 µM] | 0.7 | 17.2%[46.1 µM] | 20.1 | 9.28µM* | 5.9%
